# Source: PubChem BioAssay AID602139 (NMMLSC, 2011)
# This is one part of the list. The source made the active and inactive calls. Cut-off read from the data, not from the text of the source: active = inhibition above about 32%; inactive = the rest.
# Tested on: Botulinum neurotoxin type A light chain protease (Clostridium botulinum A str. ATCC 3502)
# Experiment: inhibition of botulinum toxin A LC protease – biochemical, flow cytometry, cherry pick 1, confirmation (AID 602139)
# Conditions: multiplex microsphere protease assay, at 10 µM, hits give high values
row,SMILES,inhibition
1,CC(=O)c1cccc(NC(=O)N2CCCC2C(=O)NCCc2ccccc2)c1 (configuration not stated),1.9% (inactive)
2,Cc1ccc2[nH]cc(CCNC(=O)C3CCCCC3)c2c1,-0.1% (inactive)
3,O=C(CN1CCCCCC1)Nc1c(Cl)cc(Cl)cc1Cl,0% (inactive)
4,Cc1onc(-c2ccccc2Cl)c1C(=O)NCCn1ccc2ccccc21,2.7% (inactive)
5,CCCN1C2CCCC1CC(NC(=O)c1cccc(OC)c1)C2 (configuration not stated),0.4% (inactive)
6,Cc1ccccc1NC(=O)c1cc(S(=O)(=O)Nc2cccc(C(=O)O)c2)ccc1Cl,-1.4% (inactive)
7,COc1cc2cc(CN(CCN3CCCC3)C(=O)Nc3ccccc3Cl)c(=O)[nH]c2cc1OC,-2.7% (inactive)
8,COc1ccccc1C1CCN(C(=S)Nc2ccc(Br)cc2)CC1,0.8% (inactive)
9,COc1ccc(N(CC(=O)NCCSCc2cccc(Cl)c2)S(C)(=O)=O)cc1,1% (inactive)
10,Cc1cccc2cc3c(N)c(C(=O)N4CCCc5ccccc54)sc3nc12,16.3% (inactive)
11,COc1cc(C(=O)NCc2ccc3c(c2)cc(C)n3C)cc(OC)c1OC,-0.1% (inactive)
12,CC(=O)Nc1ccc(Oc2ccc3c(c2)C(=O)NC3=O)cc1,0.3% (inactive)
13,CCOc1ccc(NC(=O)CC(Cc2ccc(Cl)cc2)C(=O)O)cc1 (configuration not stated),-0.4% (inactive)
14,OC(c1ccc(Cl)cc1)C(CN1CCOCC1)c1ccccc1 (configuration not stated),2.5% (inactive)
15,CCOCCn1c(-c2ccccc2)nc2ccccc21,-0.1% (inactive)
16,CN1CCN(c2ccc(NC(=O)c3ccccc3)cc2)CC1,1.8% (inactive)
17,COCCn1nnnc1C(c1cc2ccc(OC)cc2[nH]c1=O)N1CCc2ccccc2C1 (configuration not stated),1.1% (inactive)
18,Cc1ccc(-c2nc(-c3cccnc3)sc2CC(=O)Nc2ccc(C)c(Cl)c2)cc1,7.8% (inactive)
19,COc1ccc(Br)cc1CNCCc1cccc(Cl)c1,1.5% (inactive)
20,Nc1ccccc1Sc1cc(Cl)nnc1Cl,-0.2% (inactive)
21,COc1ccccc1-n1c(-c2cc(-c3ccco3)[nH]n2)n[nH]c1=S,1.5% (inactive)
22,Cc1ccc(C(=O)COc2cccc(NC(=O)c3ccco3)c2)cc1,-0.4% (inactive)
